PubChem BioAssay (NCI)
The panel holds about 83,000 compounds, 20% with a hit somewhere; the sample as a whole holds those more often.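 Compound tested at a single concentration for 48 hours in 96-well plates; a percent growth value below 10 was scored as active.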 Values without a mark were called inactive. Calls of active or inactive are those of the source.

Test system: HL-60(TB) leukemia
Assay: NCI-60 one-dose screen, 48 h (100 = growth as untreated, 0 = no growth, -100 = all killed)
Conditions: 10 µM unless noted

| Structure (SMILES) | growth |
| --- | --- |
| COc1cccc(C2(C)Nc3ccccc3-c3nc4ccccc4n32)c1 (stereo not drawn) | 89.1% |
| Cc1cnc(N)nc1OCC(C)(C)CNC(=O)c1cccc(-c2ccc(S(=O)(=O)Nc3ccc4c(c3)N(C(=O)C3CC3)CCC4)cc2)c1 | 18.2% |
| CCC(C)NCc1ccccc1 (stereo not drawn) | 94.6% |
| CC(C)(C)OC(=O)N1C/C(=C\c2ccoc2)C(=O)/C(=C/c2ccoc2)C1 | 87.6% |
| O=C1C=CC(=O)N1CCCCCCCCCCN1C(=O)C=CC1=O | 12.2% |
| COc1cccc(-c2nn(-c3ccccc3)cc2-c2ccnc(NCCNC(=O)Nc3ccccc3)c2)c1 | 19.9% |
| COc1c(OCCCN2CCOCC2)ccc2c3n(c(=NC(=O)c4cnc(N)nc4)nc12)CCN3 | 11.3% |
| O=C1/C(=C/c2cn(-c3ccccc3)nc2-c2ccccc2)SC(=S)N1CCc1ccccc1 | 102% |
| O=S(=O)(NCCNc1cc(-c2c(-c3cccc(O)c3)nc3sccn23)ccn1)c1ccc(Cl)cc1 | 84.3% |
| CCOC(=O)c1csc(-c2ccc(COC(=O)c3ccccc3)o2)n1 | 107% |
| O=C1COc2ccccc2C(=O)N1CCCCN1CCCCC1 | 75.3% |
| CN(C)c1nc(-c2ccco2)n2nc(-c3ccc(Cl)cc3)cc2n1 | 90.8% |
| Cc1cc(O)c(C2=NN(c3ccc(S(N)(=O)=O)cc3)C(c3ccccc3Cl)C2)cc1Cl (stereo not drawn) | -30.2% (active) |
| CCOC(=O)C(C)C(C)(O)c1ccccc1 (stereo not drawn) | 99.2% |
| C=C(C)[C@@H]1CC[C@]2(CN)CC[C@]3(C)[C@H](CC[C@@H]4[C@@]5(C)CCC(=O)NC(C)(C)[C@@H]5CC[C@]43C)[C@@H]12 | -50.5% (active) |
| CCCCCCCCCCN=C(c1ccc(N(C)C)cc1)c1ccc(N(C)C)cc1 | 11.2% |
| O=C1c2c(c3c4ccccc4n(CCCCCCBr)c3c3[nH]c4ccccc4c23)C(=O)N1O | -41.7% (active) |
| O=C(/C=C/C12c3ccccc3C(c3ccccc31)C1C(=O)NC(=O)C12)c1ccccn1 (stereo not drawn) | -11.5% (active) |
| COc1ccc(C2CC(n3nnnc3-c3ccccc3)=NN2)cc1 (stereo not drawn) | 4.11% (active) |

| Structure (SMILES) | growth |
| --- | --- |
| Oc1ccc(Cc2ccccc2)c2cccnc12 | -15.8% (active) |
| Clc1nccc2c(-c3csc(-c4c[nH]c5ccccc45)n3)c[nH]c12 | 29.4% |
| COC(=O)/C=C1\S/C(=N\NC(=O)c2cc3ccc2/C=C\c2ccc(cc2)/C=C\3)N(c2ccccc2)C1=O | 16.4% |
| c1ccc(CSc2ncccc2-c2nnc(SCCN3CCOCC3)o2)cc1 | 101% |
| Cc1nc(-c2ccccc2)cc2c(O)c(C(=O)N/N=C/c3ccc(N(C)C)cc3)[nH]c(=O)c12 | 116% |
| CN(C)CCN1C(=O)c2c(c3c4ccccc4n4c3c3c2c2ccccc2n3C2CC(O)C(O)C4(C)O2)C1=O (stereo not drawn) | 32.5% |
| CC(C)C(=O)Nc1ccc(-c2nc(-c3cccc(OCCN4CCOCC4)c3)c(-c3ccnc(Br)c3)[nH]2)cc1 | -28.5% (active) |
| COc1cnc2c(c1)C(=O)c1c-2n(CCCNC2=NCCS2)c(=O)c2cc(F)ccc12 | -45.5% (active) |
| Oc1ccccc1-c1nnco1 | 96% |
| COc1cc(-c2nc(SCC(=O)Nc3ccc(C(C)=O)cc3)[nH]c(=O)c2C#N)cc(OC)c1OC | -54.3% (active) |
| N/C(=N\C(N)=N\c1nc2ccccc2s1)c1ccnc(Br)c1 | 2.51% (active) |
| O=C(NCCc1ccccc1)Nc1ccc2cc3ccc(NC(=O)NCCc4ccccc4)cc3nc2c1 | -46.9% (active) |
| OC1OC(COC(c2ccccc2)(c2ccccc2)c2ccccc2)C(O)C(O)C1O (stereo not drawn) | 97.4% |
| O=C1c2c(c(=O)[nH]c3ccccc23)CCN1Cc1ccccc1 | 118% |
| CCOC(=O)C1(C(=O)OCC)N=C(c2ccccc2)C=C1c1ccccc1 | 87.2% |
| CCCC(=O)CC(=O)c1ccccc1 | 112% |
| COc1c(-c2cc(-c3ccc(C)o3)[nH]c(=O)n2)c(O)cc2occc12 | 38.2% |
| COc1ccc(S(=O)(=O)NCCNc2nccc(-c3c(-c4cccc([N+](=O)[O-])c4)nc4sccn34)n2)cc1 | 110% |
| COCC[C@H]1CCC/C=C/[C@@H]2C[C@H](O)C[C@H]2[C@H](O)/C=C/C(=O)O1 | 3.25% (active) |
